Measurements as given in PubChem BioAssay AID743149 (Broad Institute, 2013).
Results with a measured potency or affinity are listed apart. Activity calls are given as the source filed them. No rule for the calls is given here.

experiment: cytotoxicity in OV-90 ovarian cancer cells, dose response, PAX8 inhibitor project, cell-based, plate reader, dry powder, SA8 (AID 743149); settings: series mostly up to 35 µM

Row | Compound | outcome
1 | N#C[C@@H]1[C@@H](c2ccc(C#Cc3ccccc3F)cc2)[C@H](CO)N1C(=O)C1CCCCC1 | inactive
2 | COCC(=O)N1[C@H](CO)[C@H](c2ccc(-c3cccnc3)cc2)[C@@H]1C#N | inactive
3 | O=C(C[C@H]1CC[C@H]2[C@@H](COC[C@@H](O)CN2S(=O)(=O)c2cccc(Cl)c2)O1)Nc1ccc(-c2ccccc2)cc1 | inactive
4 | C[C@H](CO)N1C[C@H](C)[C@@H](CN(C)Cc2ccc(-c3ccccc3)cc2)Oc2ccc(NS(=O)(=O)c3ccccc3)cc2CC1=O | inactive
5 | C[C@H](CO)N1C[C@H](C)[C@H](CN(C)C(=O)Nc2ccc(-c3cccs3)cc2)OCc2cnnn2CCCC1=O | inactive
6 | C[C@H](CO)N1C[C@H](C)[C@@H](CN(C)Cc2ccc(-c3ccccc3)cc2)Oc2ccc(NC(=O)C3CC3)cc2CC1=O | inactive
7 | C[C@H](CO)N1C[C@H](C)[C@@H](CN(C)S(=O)(=O)c2ccc(Cl)cc2)OCCCC[C@H](C)Oc2ccc(NS(=O)(=O)c3ccccc3)cc2C1=O | inactive
8 | CCCC#Cc1ccc([C@@H]2[C@@H](C#N)N(S(=O)(=O)c3cccc(F)c3)[C@H]2CO)cc1 | inactive
9 | COc1cccc(C#Cc2ccc([C@@H]3[C@@H](C#N)N(C(=O)C4CCCCC4)[C@H]3CO)cc2)c1 | inactive
10 | CCCC#Cc1ccc([C@H]2[C@@H](CO)N(C(=O)C3CCCCC3)[C@H]2C#N)cc1 | inactive
11 | C[C@@H]1CN([C@H](C)CO)C(=O)CCCn2cc(nn2)CO[C@H]1CN(C)C(=O)Nc1ccc(-c2cccs2)cc1 | inactive
12 | O=C1/C(=C/c2ccccc2)SC(=S)N1CC(=O)N1CCCCC1c1cccnc1 (stereo unspecified) | inactive
13 | N#C[C@@H]1[C@H](c2ccc(C#CC3CCCC3)cc2)[C@H](CO)N1C(=O)Nc1ccc(F)cc1 | inactive
14 | N#C[C@H]1[C@@H](c2ccc(C3=CCCC3)cc2)[C@@H](CO)N1C(=O)NC1CCCCC1 | inactive
15 | COc1ccc(S(=O)(=O)Nc2ccc3c(c2)CC(=O)N([C@@H](C)CO)C[C@@H](C)[C@@H](CN(C)Cc2ccc(-c4ccccc4)cc2)O3)cc1 | inactive
16 | C[C@@H]1CN([C@H](C)CO)C(=O)CCCn2nncc2CO[C@H]1CN(C)Cc1ccc(Oc2ccccc2)cc1 | inactive

Row | Compound | outcome
17 | O=C(NCCc1ccccc1)c1ccc2c(c1)OCCCO2 | inactive
18 | O=C(CN1C(=O)c2ccccc2S1(=O)=O)c1ccccc1Cl | inactive
19 | COc1cccc(C#Cc2ccc([C@H]3[C@@H](CO)N(C(=O)C4CCCC4)[C@H]3C#N)cc2)c1 | inactive
20 | O=C1/C(=C/c2cccc(Br)c2)SC(=S)N1CCC(=O)N(CCO)c1ccccc1 | inactive
21 | COc1ccccc1C#Cc1ccc([C@@H]2[C@@H](C#N)N(C(=O)C3CCCCC3)[C@H]2CO)cc1 | inactive
22 | Cc1ccc(S(=O)(=O)Nc2ccc3c(c2)C(=O)N([C@H](C)CO)C[C@@H](C)[C@H](CN(C)Cc2ccc(C(F)(F)F)cc2)OCCCC[C@H](C)O3)cc1 | inactive
23 | C[C@H](CO)N1C[C@H](C)[C@@H](CN(C)S(=O)(=O)c2ccc(-c3ccccc3)cc2)OCc2cn(nn2)CCCC1=O | inactive
24 | N#C[C@H]1[C@@H](c2ccc(C#Cc3cccc(F)c3)cc2)[C@@H](CO)N1C(=O)C1CCCC1 | inactive
25 | COc1cccc(C#Cc2ccc([C@@H]3[C@H](C#N)N(C(=O)c4ccccn4)[C@H]3CO)cc2)c1 | inactive
26 | O=C(Nc1ccc(OCC(F)(F)C(F)F)c(C(F)(F)F)c1)c1ccccc1O | inactive
27 | Cc1ccccc1OCC(=O)Nc1cccc(C(=O)O)c1 | inactive
28 | N#C[C@@H]1[C@@H](c2ccc(C3=CCCCC3)cc2)[C@@H](CO)N1C(=O)NC1CCCCC1 | inactive
29 | CCN(CC(=O)Nc1c(F)cccc1F)C(=O)c1cc(S(=O)(=O)N(C)C)ccc1N1CCCC1 | inactive
30 | O=C1/C(=C/c2ccccc2F)SC(=S)N1CC(=O)N1CCCCC1c1cccnc1 (stereo unspecified) | inactive
31 | O=C(CN1C(=O)c2ccccc2S1(=O)=O)c1ccc(Cl)cc1Cl | inactive
